Results taken from PubChem BioAssay.
For part of these data: Results with a measured potency or affinity are listed apart. The list shows a part of the results. Activity calls are given as the source filed them. Unless noted, how the calls were made is not given here.

Legend:
[1] = target: GTPase HRas (Homo sapiens) (UniProt P01112); assay: blockade of GTP loading onto mutant Ras – biochemical, activated mutant, multiplex bead flow cytometry, dose response (AID 1341;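 active means dose-response curve with midpoint inside the tested range, moderate steepness, significant amplitude and little compound fluorescence or bead-attachment interference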;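 further: GST-tagged constitutively activated Ras mutant immobilized on beads and multiplexed with other GTPases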)
[2] = target: Regulator of G-protein signaling 16 (Homo sapiens) (UniProt O15492); assay: small molecules altering RGS protein interactions with GNAO1 – biochemical, multiplexed beads, flow cytometry, RGS4/7/8/16/19, primary screen (AID 1504); settings: multiplexed bead flow cytometry, measured here: RGS16 interaction, at 10 µM;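 further: fluorescently labeled Galpha-o bound to GDP with aluminium fluoride binding biotinylated RGS beads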
[3] = target: Regulator of G-protein signaling 19 (Homo sapiens) (UniProt P49795); assay: as above; settings: multiplexed bead flow cytometry, measured here: RGS19 interaction, at 10 µM
[4] = target: Regulator of G-protein signaling 4 (Homo sapiens) + Guanine nucleotide-binding protein G(o) subunit alpha (Homo sapiens) (UniProt P49798+P09471); assay: as above; settings: multiplexed bead flow cytometry, at 10 µM
[5] = target: Regulator of G-protein signaling 7 (Homo sapiens) (UniProt P49802); assay: as above; settings: multiplexed bead flow cytometry, measured here: RGS7 interaction, at 10 µM
[6] = target: Regulator of G-protein signaling 8 (Homo sapiens) (UniProt P57771); assay: as above; settings: multiplexed bead flow cytometry, measured here: RGS8 interaction, at 10 µM
[7] = interference with biotin-avidin bead interaction – biochemical, flow cytometry, bead-based, counter-screen for RGS protein interaction modulators (AID 1783;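 active means inhibition above 50%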;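 further: median green fluorescence of gated singlet beads compared with DMSO control wells; 0% = DMSO wells and 100% = complete loss of bead fluorescence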); settings: streptavidin beads, fluorescein-biotin binding; at 10 µM, stronger effect = higher value
[8] = target: Guanine nucleotide-binding protein G(o) subunit alpha (Homo sapiens) (UniProt P09471); assay: retest of RGS8-Galphao interaction hits – biochemical, multiplexed bead flow cytometry, single concentration, confirmation (AID 1836; in the data active means binding response below about 72% or above about 130%; inactive means in between;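 further: Galphao activated as GDP AlF4 complex before binding bead RGS8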); settings: bead-based flow cytometry RGS8-Galphao binding, fluorescence; at 10 µM; actives lie on both sides
[9] = target: Guanine nucleotide-binding protein G(o) subunit alpha (Homo sapiens) (UniProt P09471); assay: retest of RGS7-Galphao interaction hits – biochemical, multiplexed bead flow cytometry, single concentration, confirmation (AID 1837; in the data active means response below about 75% or above about 130%; inactive means in between;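 further: fluorescent Galphao activated with GDP and aluminum fluoride binding bead-coupled RGS7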); settings: bead-based flow cytometry RGS7-Galphao binding; at 10 µM; actives lie on both sides
[10] = target: Regulator of G-protein signaling 16 (Homo sapiens) + Guanine nucleotide-binding protein G(o) subunit alpha (Homo sapiens) (UniProt O15492+P09471); assay: RGS16 and Galphao interaction regulators – biochemical, single concentration, multiplexed bead flow cytometry, confirmation (AID 1838; in the data active means response below about 74% or above about 130%; inactive means in between;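 further: Galphao activated as the GDP aluminium fluoride complex binding bead-coupled RGS16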); settings: bead-based flow cytometry, at 10 µM, actives lie on both sides
[11] = target: Guanine nucleotide-binding protein G(o) subunit alpha (Homo sapiens) (UniProt P09471); assay: RGS4 and Galphao interaction regulators – biochemical, single concentration, multiplexed bead flow cytometry, confirmation (AID 1840; in the data active means binding response below about 74% or above about 130%; inactive means in between); settings: at 10 µM, actives lie on both sides
[12] = target: Guanine nucleotide-binding protein G(o) subunit alpha (Homo sapiens) + Regulator of G-protein signaling 19 (Homo sapiens) (UniProt P09471+P49795); assay: RGS19 interaction with Gαo, hit retest – biochemical, single point, multiplexed bead flow cytometry, confirmation (AID 1841; in the data active means response below about 50% or above about 160%; inactive means in between;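 further: 100% = no compound control and 0% = blank background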); settings: bead-based flow cytometry RGS19-Galphao binding; at 10 µM; actives lie on both sides
[13] = target: Ras-related C3 botulinum toxin substrate 1 (Homo sapiens) (UniProt P63000); assay: inhibition of wildtype Rac1 nucleotide loading – biochemical, multiplex bead flow cytometry, dose response (AID 1340;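 active means dose curve with midpoint inside tested range, moderate steepness, plateau gap beyond fit error, low compound glow and bead-link interference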); settings: GST-Rac1 beads, Bodipy-FL-GTP binding; at 100 µM (top of the series) unless noted

Regulator of G-protein signaling 4 (Homo sapiens) + Guanine nucleotide-binding protein G(o) subunit alpha (Homo sapiens), sequence (P09471 whole entry, looked up): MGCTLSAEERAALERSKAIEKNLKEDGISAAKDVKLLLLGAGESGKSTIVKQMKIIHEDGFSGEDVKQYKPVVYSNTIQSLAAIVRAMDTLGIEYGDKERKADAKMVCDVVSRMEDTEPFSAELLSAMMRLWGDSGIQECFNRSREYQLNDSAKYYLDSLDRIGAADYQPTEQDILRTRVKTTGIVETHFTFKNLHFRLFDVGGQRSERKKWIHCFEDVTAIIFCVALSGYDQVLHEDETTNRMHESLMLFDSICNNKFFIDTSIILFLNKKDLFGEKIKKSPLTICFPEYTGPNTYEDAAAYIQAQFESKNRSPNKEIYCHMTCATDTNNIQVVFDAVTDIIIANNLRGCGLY
Regulator of G-protein signaling 4 (Homo sapiens) + Guanine nucleotide-binding protein G(o) subunit alpha (Homo sapiens), sequence (P49798 whole entry, looked up): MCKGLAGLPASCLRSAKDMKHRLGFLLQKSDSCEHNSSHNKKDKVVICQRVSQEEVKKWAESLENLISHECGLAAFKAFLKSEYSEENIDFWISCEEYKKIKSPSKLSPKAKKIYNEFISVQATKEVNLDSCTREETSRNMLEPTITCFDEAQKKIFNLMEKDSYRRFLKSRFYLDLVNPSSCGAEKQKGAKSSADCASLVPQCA
Guanine nucleotide-binding protein G(o) subunit alpha (Homo sapiens) + Regulator of G-protein signaling 19 (Homo sapiens), sequence (P09471 whole entry, looked up): as the sequence (P09471 whole entry, looked up) above
Guanine nucleotide-binding protein G(o) subunit alpha (Homo sapiens) + Regulator of G-protein signaling 19 (Homo sapiens), sequence (P49795 whole entry, looked up): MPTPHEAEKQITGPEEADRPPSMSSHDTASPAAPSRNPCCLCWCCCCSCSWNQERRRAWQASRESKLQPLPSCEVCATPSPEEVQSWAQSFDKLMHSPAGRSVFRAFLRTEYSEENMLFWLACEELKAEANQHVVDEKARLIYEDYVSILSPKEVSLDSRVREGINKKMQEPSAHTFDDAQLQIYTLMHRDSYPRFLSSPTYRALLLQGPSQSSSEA
Guanine nucleotide-binding protein G(o) subunit alpha (Homo sapiens), sequence (P09471 whole entry, looked up): as the sequence (P09471 whole entry, looked up) above
Regulator of G-protein signaling 16 (Homo sapiens) + Guanine nucleotide-binding protein G(o) subunit alpha (Homo sapiens), sequence (O15492 whole entry, looked up): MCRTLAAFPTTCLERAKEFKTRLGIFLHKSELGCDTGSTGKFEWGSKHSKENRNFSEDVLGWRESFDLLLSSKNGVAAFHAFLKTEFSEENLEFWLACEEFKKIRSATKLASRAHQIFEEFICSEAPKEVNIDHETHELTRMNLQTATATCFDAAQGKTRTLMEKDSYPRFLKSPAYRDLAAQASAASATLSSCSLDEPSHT
Regulator of G-protein signaling 16 (Homo sapiens) + Guanine nucleotide-binding protein G(o) subunit alpha (Homo sapiens), sequence (P09471 whole entry, looked up): as the sequence (P09471 whole entry, looked up) above

In the case of O=C(O)/C=C/c1cn(Cc2ccccc2)nc1-c1cccs1, the outcome [1] is reported as “inactive”.
With O=C(Nc1cccc(F)c1)c1coc(=O)c(Br)c1 the RGS16–Galpha-o binding response [2] was 100%, the RGS19–Galpha-o binding response [3] was 108% and the RGS4–Galpha-o binding response [4] was 83.8% (active). The RGS7–Galpha-o binding response [5] was 45.3%, the RGS8–Galpha-o binding response [6] was 80.8% and the inhibition [7] was -1.3% (inactive). For the same molecule, the binding response (% of control) [8] was 110% (inactive), the response (percent of control binding) [9] was 105% (inactive) and the response (% of control binding) [10] was 109% (inactive). For the same molecule, the binding response (% of control) [11] was 103% (inactive) and the response (percent of control binding) [12] was 118% (inactive).
For Cc1ccc(OCC(O)CN2CCN(CC(O)COc3ccc(C)cc3Cl)CC2)c(Cl)c1 (stereo unspecified), the RGS16–Galpha-o binding response [2] was 367%, the RGS19–Galpha-o binding response [3] was 114% and the RGS4–Galpha-o binding response [4] was 139% (active). For the same molecule, the RGS7–Galpha-o binding response [5] was 127% and the RGS8–Galpha-o binding response [6] was 165%.
For COc1ccc(CCC(=O)OCC(=O)Nc2ccc(C)c(S(=O)(=O)N(C)C)c2)cc1, the RGS16–Galpha-o binding response [2] was 69.9%, the RGS19–Galpha-o binding response [3] was -376% and the RGS4–Galpha-o binding response [4] was 84.4% (active). The RGS7–Galpha-o binding response [5] was 45.2%, the RGS8–Galpha-o binding response [6] was 57.7% and the inhibition [7] was 2.5% (inactive). For the same molecule, the binding response (% of control) [8] was 104% (inactive), the response (percent of control binding) [9] was 104% (inactive) and the response (% of control binding) [10] was 104% (inactive). The binding response (% of control) [11] was 103% (inactive) and the response (percent of control binding) [12] was 100% (inactive).
For CCOc1cc(C(=O)N2CCc3cc(OC)c(OC)cc3C2)ccc1OC(F)F, the RGS16–Galpha-o binding response [2] was 124%, the RGS19–Galpha-o binding response [3] was -289% and the RGS4–Galpha-o binding response [4] was 128% (active). For the same molecule, the RGS7–Galpha-o binding response [5] was 159% and the RGS8–Galpha-o binding response [6] was 105%.
In the case of CCOC(=O)C1=C(c2ccccc2)N=C2SCC(=O)N2C1c1ccc(O)c(OC)c1 (stereo unspecified), the RGS16–Galpha-o binding response [2] is reported as 222%, the RGS19–Galpha-o binding response [3] is reported as -290% and the RGS4–Galpha-o binding response [4] is reported as 121% (active). The RGS7–Galpha-o binding response [5] was 122%, the RGS8–Galpha-o binding response [6] was 144% and the inhibition [7] was 0% (inactive). The binding response (% of control) [8] was 109% (inactive), the response (percent of control binding) [9] was 108% (inactive) and the response (% of control binding) [10] was 110% (inactive). The binding response (% of control) [11] was 106% (inactive) and the response (percent of control binding) [12] was 104% (inactive).
For CCN(CC)S(=O)(=O)c1cccc(-c2n[nH]c(=S)n2/N=C/c2ccc(C(=O)OC)cc2)c1, the RGS16–Galpha-o binding response [2] was 334%, the RGS19–Galpha-o binding response [3] was 35.5% and the RGS4–Galpha-o binding response [4] was 108% (active). The RGS7–Galpha-o binding response [5] was 133%, the RGS8–Galpha-o binding response [6] was 124% and the inhibition [7] was -1.2% (inactive). For the same molecule, the binding response (% of control) [8] was 77.7% (inactive), the response (percent of control binding) [9] was 113% (inactive) and the response (% of control binding) [10] was 74% (active). For the same molecule, the binding response (% of control) [11] was 91% (inactive) and the response (percent of control binding) [12] was 66.1% (inactive).
For CC(=O)N1CC[n+]2c(-c3ccc([N+](=O)[O-])cc3)csc21, the RGS16–Galpha-o binding response [2] was 12.8%, the RGS19–Galpha-o binding response [3] was 114% and the RGS4–Galpha-o binding response [4] was 57% (active). For the same molecule, the RGS7–Galpha-o binding response [5] was 102%, the RGS8–Galpha-o binding response [6] was 63.1% and the inhibition [7] was -0.8% (inactive). The binding response (% of control) [8] was 80.5% (inactive), the response (percent of control binding) [9] was 67.2% (active) and the response (% of control binding) [10] was 58% (active). The binding response (% of control) [11] was 66.7% (active) and the response (percent of control binding) [12] was 62.5% (inactive).
With Cc1ccccc1CS(=O)(=O)CC1(O)CCN(C(=O)c2cccc(C(F)(F)F)c2)CC1 the RGS16–Galpha-o binding response [2] was 106%, the RGS19–Galpha-o binding response [3] was 115% and the RGS4–Galpha-o binding response [4] was 110% (active). The RGS7–Galpha-o binding response [5] was 157%, the RGS8–Galpha-o binding response [6] was 100% and the inhibition [7] was 2.5% (inactive). The binding response (% of control) [8] was 104% (inactive), the response (percent of control binding) [9] was 105% (inactive) and the response (% of control binding) [10] was 102% (inactive). The binding response (% of control) [11] was 105% (inactive) and the response (percent of control binding) [12] was 78.9% (inactive).
COc1ccc(OC)c(-c2c3cc(O)c(=O)cc-3oc3cc(O)c(O)cc23)c1 showed a GTP binding signal, raw median fluorescence (lower = inhibition) (MCF (arbitrary fluorescence units)) [13] of 137.
In the case of O=c1[nH]c2ccccc2s1, the RGS16–Galpha-o binding response [2] is reported as 23%, the RGS19–Galpha-o binding response [3] is reported as 148% and the RGS4–Galpha-o binding response [4] is reported as 88.6% (active). The RGS7–Galpha-o binding response [5] was 88.2%, the RGS8–Galpha-o binding response [6] was 79% and the inhibition [7] was -0.3% (inactive). For the same molecule, the binding response (% of control) [8] was 103% (inactive), the response (percent of control binding) [9] was 102% (inactive) and the response (% of control binding) [10] was 101% (inactive). For the same molecule, the binding response (% of control) [11] was 102% (inactive) and the response (percent of control binding) [12] was 99.2% (inactive).
In the case of CC(C)(C)NC(=O)c1cccc(NC(=O)Cc2ccc(Br)cc2)c1, the RGS16–Galpha-o binding response [2] is reported as -3.28%, the RGS19–Galpha-o binding response [3] is reported as 121% and the RGS4–Galpha-o binding response [4] is reported as 79.3% (active). The RGS7–Galpha-o binding response [5] was 76.6%, the RGS8–Galpha-o binding response [6] was 70.2% and the inhibition [7] was 1% (inactive). The binding response (% of control) [8] was 103% (inactive), the response (percent of control binding) [9] was 100% (inactive) and the response (% of control binding) [10] was 99.4% (inactive). The binding response (% of control) [11] was 100% (inactive) and the response (percent of control binding) [12] was 115% (inactive).
For COc1ccc(-c2nn(-c3ccccc3)cc2C(=O)Nc2nccs2)cc1OC, the RGS16–Galpha-o binding response [2] was 24.6%, the RGS19–Galpha-o binding response [3] was 172% and the RGS4–Galpha-o binding response [4] was 90.3% (active). The RGS7–Galpha-o binding response [5] was 102%, the RGS8–Galpha-o binding response [6] was 75% and the inhibition [7] was -2.4% (inactive). For the same molecule, the binding response (% of control) [8] was 102% (inactive), the response (percent of control binding) [9] was 99.8% (inactive) and the response (% of control binding) [10] was 103% (inactive). For the same molecule, the binding response (% of control) [11] was 101% (inactive) and the response (percent of control binding) [12] was 112% (inactive).
